Laboratory results: PubChem BioAssay
Activity calls are given as the source filed them.

Assay: CREB reporter modulators without forskolin, primary screen, cell-based, PC12, CRE-LacZ reporter, unstimulated (AID 1145)
Conditions: no forskolin, luminescence, 4.5 h, higher = more signal, called active from +8 up or from −8 down

Structure (SMILES)	z-score
CN(C)C(=O)[C@@]1(CCC(=O)OC(C)(C)C)N=C(c2ccc(OCCCO)cc2)O[C@H]1c1ccccc1N=[N+]=[N-]	1.31 (inactive)
COCCOC(=O)N1C(=O)[C@@]2(c3cc(C#CCCO)ccc31)[C@H](C(=O)NC[C@H](O)c1ccccc1)[C@H]1C(=O)O[C@H](c3ccccc3)[C@H](c3ccccc3)N1[C@@H]2c1ccccc1OCCO	-0.0607 (inactive)
COc1ccc([Si](C)(C)[C@H]2[C@H](CCO)O[C@@]3(C(=O)N(Cc4cccc(N5CCOC5=O)c4)c4ccccc43)[C@@H]2C)cc1	0.907 (inactive)
CN(C)CCCC[C@@H]1NC(=O)[C@H]2C[C@@H](C(=O)NCCCCCCNC(=O)CS)[C@@H](c3ccc(O)cc3)N2C1=O	-1.21 (inactive)
CC(C)=CCCC(C)=CC(O)C1C=CC2C(=O)N(c3ccccc3)C(=O)C2N1Nc1ccc([N+](=O)[O-])cc1 (centres undefined)	0.323 (inactive)
COC(=O)[C@@]1(Cc2ccc(OC)cc2)[C@H]2c3cc(C(=O)N(C)C)n(Cc4cc(F)c(F)c(F)c4)c3C[C@H]2CN1C(=O)c1ccccc1	1.34 (inactive)
COCCOC(=O)N1C(=O)[C@@]2(c3cc(C#CCC(C(=O)OC)C(=O)OC)ccc31)[C@H](C(=O)N1CCCCCCC1)[C@H]1C(=O)O[C@H](c3ccccc3)[C@H](c3ccccc3)N1[C@@H]2c1ccc(O)cc1	-0.882 (inactive)
[N-]=[N+]=Nc1ccccc1[C@H]1OC(c2ccc(OCCCO)cc2)=N[C@@]1(Cc1ccccc1)C(=O)NCc1ccccc1	-0.16 (inactive)
COC(=O)C(CC#Cc1ccc2c(c1)[C@]1(C(=O)N2)[C@H](c2ccc(O)cc2)N2[C@H](c3ccccc3)[C@H](c3ccccc3)OC(=O)[C@H]2[C@@H]1C(N)=O)C(=O)OC	0.212 (inactive)
C=CCNC(=O)[C@H]1[C@@H]2C(=O)O[C@@H](c3ccccc3)[C@@H](c3ccccc3)N2[C@@H](c2ccc(OCCO)cc2)[C@]12C(=O)N(C(=O)OCCOC)c1ccc(C#CC3=CCCCC3)cc12	-0.0647 (inactive)
COC(=O)[C@@]1(Cc2ccccc2)[C@H]2c3cc(C(=O)N(C)C)n(Cc4ccccn4)c3C[C@H]2CN1C(=O)c1ccccc1	1.73 (inactive)
O=C(Nc1cc(Br)ccc1C(=O)NCc1cccc(O)c1)c1ccccc1	-0.374 (inactive)
NCCCCCCNC(=O)[C@H]1C[C@H]2C(=O)N3CCC[C@H]3C(=O)N2[C@H]1c1ccc(O)cc1	0.0084 (inactive)
C#CCNS(=O)(=O)N(C)C	-0.882 (inactive)
CCCC=C(CCC)[C@@H](NS(=O)(=O)CC)c1ccccc1	0.59 (inactive)
CN(C)CCCCCCNC(=O)[C@@H]1C[C@@H]2C(=O)NCC(=O)N2[C@@H]1c1ccc(O)cc1	0.147 (inactive)
NC(=O)NCC#Cc1ccc2c(c1)[C@]1(C(=O)N2)[C@H](c2ccc(O)cc2)N2[C@H](c3ccccc3)[C@H](c3ccccc3)OC(=O)[C@H]2[C@@H]1C(N)=O	-0.0515 (inactive)
COCCCNC(=O)[C@@]1(C)c2ccccc2C(=O)N(c2ccc(C)cn2)[C@H]1c1ccc(CO)cc1	0.0279 (inactive)
COCCCNC(=O)[C@]1(Cc2ccccc2)N=C(c2ccc(OCCCO)cc2)O[C@@H]1c1ccccc1N=[N+]=[N-]	0.101 (inactive)
CCCC=C(CCC)[C@@H](NC(=O)Cc1ccccc1)c1ccc(C(=O)OC)cc1	0.0041 (inactive)
COc1ccc([Si](C)(C)[C@@H]2[C@@H](CCO)O[C@]3(C(=O)N(Cc4ccccc4)c4ccc(N5CCCCC5=O)cc43)[C@H]2C)cc1	8.84 (active)
COc1ccc(CCNC(=O)[C@@H]2c3ccccc3C(=O)N(Cc3ccccc3)[C@H]2c2ccc(CO)cc2)cc1	0.971 (inactive)
O=C(CS)NCCCCCNC(=O)[C@@H]1C[C@@H]2C(=O)N3CCC[C@H]3C(=O)N2[C@@H]1c1ccc(O)cc1	-0.13 (inactive)
COC(=O)[C@]1(Cc2ccccc2CN=[N+]=[N-])N=C(c2ccc(OCCCO)cc2)O[C@@H]1c1ccccc1	4.85 (inactive)
COc1ccc([Si](C)(C)[C@@H]2[C@@H](CC(=O)N(CCO)Cc3ccccc3)O[C@]3(C(=O)N(Cc4ccc(N5CCOC5=O)cc4)c4ccccc43)[C@H]2C)cc1	7.59 (inactive)
[N-]=[N+]=NCc1ccccc1C[C@]1(C(=O)NCCN2CCOCC2)N=C(c2ccc(OCCCO)cc2)O[C@H]1c1ccccc1	1.11 (inactive)
COC(=O)[C@H]1N=C(c2ccc(OCCCO)cc2)O[C@H]1c1ccccc1CN=[N+]=[N-]	-0.23 (inactive)

Assay: CREB reporter modulators under forskolin, primary screen, cell-based, PC12, CRE-LacZ reporter, forskolin-stimulated (AID 1146);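 also: PC12 cells with 6xCRE LacZ reporter stimulated by forskolin 10 µM; beta-galactosidase reporter signal reflecting CREB driven transcription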
Conditions: luminescence, 4.5 h, higher = more signal, called active from +8 up or from −8 down

Structure (SMILES)	z-score
CC(C)[Si](C#C[Si](C(C)C)(C(C)C)C(C)C)(O[C@H](C)c1cn(Cc2cccc(Cl)c2)nn1)C(C)C	-0.399 (inactive)
CC(C)(C)OC(=O)CC[C@]1(C(=O)N2CCCCC2)N=C(c2ccc(OCCCO)cc2)O[C@H]1c1ccccc1CN=[N+]=[N-]	-0.707 (inactive)
CCOC(=O)C[C@H]1[C@H](OC(=O)Cc2ccc3c(c2)OCO3)[C@@H](NC(=O)c2ccccc2)c2cc(OCCCO)ccc2N1C(=O)c1ccc2ccccc2n1	-0.981 (inactive)
CC(C)CCC[C@@H](C)[C@H]1CC[C@@]2(C)C3=C(CC[C@]12C)[C@@]1(C)CC[C@H](OC(=O)c2ccc(N)cc2)C(C)(C)C1CC3 (some centres undefined)	-0.391 (inactive)
C=CCC(OC(C)=O)[C@@H]1[C@@H](N(Cc2cccc3ccccc23)C(=O)c2ccc(C)cc2)c2cc(OCCCO)ccc2N1C(=O)c1ccc2ccccc2c1 (some centres undefined)	0.197 (inactive)
COC(=O)C(CC#Cc1ccc2c(c1)[C@]1(C(=O)N2)[C@H](c2ccccc2OCCO)N2[C@H](c3ccccc3)[C@H](c3ccccc3)OC(=O)[C@H]2[C@@H]1C(=O)Nc1nc2ccccc2s1)C(=O)OC	1.53 (inactive)
C=CCOC(=O)[C@@H]1[C@H]2C(=O)O[C@H](c3ccccc3)[C@H](c3ccccc3)N2[C@H](c2ccc(OCCOC(=O)[C@@H]3C[C@@H]4C(=O)N5CCC[C@H]5C(=O)N4[C@@H]3c3cccc(OCCO)c3)cc2)[C@@]12C(=O)Nc1ccc(I)cc12	-0.725 (inactive)
COc1ccc(C(=O)Nc2ccc(CN3C(=O)[C@]4(O[C@H](CCn5cc([C@H](O)c6ccccc6)nn5)[C@@H]([Si](C)(C)c5ccc(OC)cc5)[C@@H]4C)c4ccccc43)cc2)cc1	-1.22 (inactive)
CN(C)C(=O)[C@@]1(CCC(=O)OC(C)(C)C)N=C(c2ccc(OCCCO)cc2)O[C@H]1c1ccccc1N=[N+]=[N-]	-1.33 (inactive)
COCCOC(=O)N1C(=O)[C@@]2(c3cc(C#CCCO)ccc31)[C@H](C(=O)NC[C@H](O)c1ccccc1)[C@H]1C(=O)O[C@H](c3ccccc3)[C@H](c3ccccc3)N1[C@@H]2c1ccccc1OCCO	0.172 (inactive)
COc1ccc([Si](C)(C)[C@H]2[C@H](CCO)O[C@@]3(C(=O)N(Cc4cccc(N5CCOC5=O)c4)c4ccccc43)[C@@H]2C)cc1	-0.827 (inactive)
CN(C)CCCC[C@@H]1NC(=O)[C@H]2C[C@@H](C(=O)NCCCCCCNC(=O)CS)[C@@H](c3ccc(O)cc3)N2C1=O	-0.887 (inactive)
CC(C)=CCCC(C)=CC(O)C1C=CC2C(=O)N(c3ccccc3)C(=O)C2N1Nc1ccc([N+](=O)[O-])cc1 (centres undefined)	-0.0578 (inactive)
COC(=O)[C@@]1(Cc2ccc(OC)cc2)[C@H]2c3cc(C(=O)N(C)C)n(Cc4cc(F)c(F)c(F)c4)c3C[C@H]2CN1C(=O)c1ccccc1	1.12 (inactive)
COCCOC(=O)N1C(=O)[C@@]2(c3cc(C#CCC(C(=O)OC)C(=O)OC)ccc31)[C@H](C(=O)N1CCCCCCC1)[C@H]1C(=O)O[C@H](c3ccccc3)[C@H](c3ccccc3)N1[C@@H]2c1ccc(O)cc1	-0.807 (inactive)
[N-]=[N+]=Nc1ccccc1[C@H]1OC(c2ccc(OCCCO)cc2)=N[C@@]1(Cc1ccccc1)C(=O)NCc1ccccc1	-1.26 (inactive)
COC(=O)C(CC#Cc1ccc2c(c1)[C@]1(C(=O)N2)[C@H](c2ccc(O)cc2)N2[C@H](c3ccccc3)[C@H](c3ccccc3)OC(=O)[C@H]2[C@@H]1C(N)=O)C(=O)OC	-0.615 (inactive)
C=CCNC(=O)[C@H]1[C@@H]2C(=O)O[C@@H](c3ccccc3)[C@@H](c3ccccc3)N2[C@@H](c2ccc(OCCO)cc2)[C@]12C(=O)N(C(=O)OCCOC)c1ccc(C#CC3=CCCCC3)cc12	-0.638 (inactive)
COC(=O)[C@@]1(Cc2ccccc2)[C@H]2c3cc(C(=O)N(C)C)n(Cc4ccccn4)c3C[C@H]2CN1C(=O)c1ccccc1	1.42 (inactive)
O=C(Nc1cc(Br)ccc1C(=O)NCc1cccc(O)c1)c1ccccc1	-0.334 (inactive)
NCCCCCCNC(=O)[C@H]1C[C@H]2C(=O)N3CCC[C@H]3C(=O)N2[C@H]1c1ccc(O)cc1	-0.27 (inactive)
C#CCNS(=O)(=O)N(C)C	0.526 (inactive)
CCCC=C(CCC)[C@@H](NS(=O)(=O)CC)c1ccccc1	1.16 (inactive)
CN(C)CCCCCCNC(=O)[C@@H]1C[C@@H]2C(=O)NCC(=O)N2[C@@H]1c1ccc(O)cc1	0.625 (inactive)
NC(=O)NCC#Cc1ccc2c(c1)[C@]1(C(=O)N2)[C@H](c2ccc(O)cc2)N2[C@H](c3ccccc3)[C@H](c3ccccc3)OC(=O)[C@H]2[C@@H]1C(N)=O	0.143 (inactive)
COCCCNC(=O)[C@@]1(C)c2ccccc2C(=O)N(c2ccc(C)cn2)[C@H]1c1ccc(CO)cc1	0.208 (inactive)
COCCCNC(=O)[C@]1(Cc2ccccc2)N=C(c2ccc(OCCCO)cc2)O[C@@H]1c1ccccc1N=[N+]=[N-]	-0.844 (inactive)
